# Assay outcomes as filed in PubChem BioAssay.
# Marburg entry inh: qHTS for inhibitors of binding or entry into cells for Marburg Virus; Marburg virus pseudotyped entry inhibition, cell reporter; Potency, µM (series often up to 37.8 µM), without a hit: at the top dose activity change, negative = inhibition, actives largely listed as inhibitors; actives 1.8% (n = 300,000); calls by dose curve; tested in HEK293 cells; note: potency is the fitted concentration of half-maximal effect; % is set by controls: 0 for no effect and ±100 for the full control effect
# CHX counter: Cycloheximide Counterscreen for Small Molecule Inhibitors of Shiga Toxin. actives 12% (n = 300,000). cell reporter, cycloheximide protein synthesis inhibition counterscreen. max response, %. AID 2314, 2010; in the data active = max response mostly above about 13%, no sharp cut-off; inactive = mostly below about 14%; note: read at 38.3 µM for the half of the compounds with a filed dose; 0% is about no effect
# LASV entry inh: qHTS for Inhibitors of binding or entry into cells for Lassa Virus | Lassa virus pseudotype entry inhibition, cell reporter | Potency, µM (top dose mostly 37.9 µM), without a hit: top-dose activity change, negative = inhibition, hits mostly inhibitors | actives 1.2% (n = 300,000) | AID 540256, 2011; calls by dose curve; tested in HEK293 cells; note: potency is the fitted concentration of half-maximal effect; % is set by controls: 0 for no effect and ±100 for the full control effect; nearly all actives have a fitted effect of over 50% in size
# Shiga toxin inh: A qHTS for Small Molecule Inhibitors of Shiga Toxin | Vero cells, Shiga toxin protein synthesis inhibition reporter | inhibition, % at 38.7 µM | actives 9.2% (n = 290,000) | AID 2315, 2010; in the data active = inhibition mostly above about 28%, no sharp cut-off; inactive = mostly below about 43%; note: 0% is about no effect
# The depositor's hits bear a star; ? = inconclusive; . = no result shown; + = active, no number; [ ] = remark or other dose. This is a sample that favours compounds with a hit; in the whole collection about 12% have one here.
SMILES,Marburg entry inh,CHX counter,LASV entry inh,Shiga toxin inh
O=C(CCCN1C(=O)C(c2ccccc2)Oc2cccnc21)NCCc1ccc(Cl)cc1 (stereo unspecified),.,1,.,6
CC(=O)c1cccc(OC(=O)Oc2cccc(C(C)=O)c2)c1,?,.,7%,.
CC(C)C[C@H]1C(=O)N2CCCC2[C@]2(O)O[C@](NC(=O)[C@@H]3C=C4c5cccc6[nH]c(Br)c(c56)C[C@H]4N(C)C3)(C(C)C)C(=O)N12 (stereo partly specified),10µM*,.,.,.
O=C(CSC1=NS(=O)(=O)c2ccccc2N1)Nc1ccccc1F,-3%,.,0%[46.1 µM],.
COc1ccc(CNc2ccc3c(c2)ncn3-c2ccccc2OC)cc1,?,-1,2%,45
Cc1ccc(-n2nnnc2SCc2nnc(-c3ccccc3Br)o2)c(C)c1,?,-1,?,-10
COc1ccc(CCNC(=O)C2CCN(S(=O)(=O)c3ccc4nc5c(c(C(=O)O)c4c3)CCCC5)CC2)cc1OC,.,13,.,4
CN(Cc1cn[nH]c1-c1ccc(-c2ccccc2)cc1)CC1CCOCC1,.,17*,.,38
Cc1ccc(N2C(=O)c3ccccc3NC2(C(=O)O)c2ccccc2)cc1Cl (stereo unspecified),.,66*,.,99*
Cc1csc(SCC(=O)NC(=O)c2ccccc2)n1,3%[46.1 µM],.,2%,.
CCC(C)c1ccc2oc(-c3ccc(NC(=O)c4ncn[nH]4)cc3)nc2c1 (stereo unspecified),?,8,-20%[14.3 µM],41*
NC(=O)C1CCN(C(=O)Cn2c(-c3cccs3)cc3ccccc32)CC1,.,.,-11%[46.1 µM],.
CCOC(=O)c1sc(=S)n(C)c1NC(=O)c1ccccc1C,-2%,-7,6%,-8
CO/N=C/CC(=O)c1cnc(-c2ccccc2)s1,?,19*,5%,40
O=C(N/N=C/c1cccc([N+](=O)[O-])c1)C(=O)N1CCCCCC1,-7%,-3,-11%,-28
CCc1ccccc1S(=O)(=O)Cc1ccc(C(=O)NCCc2ccc(Cl)cc2)o1,-28%[46.1 µM],.,?,.
CSc1cnc2c(=O)n(C)c(=O)[nH]c2n1,6%,-1,2%,17
O=[N+]([O-])c1cccc(C2CC(c3ccccc3)=NN2c2ccccc2)c1 (stereo unspecified),-12%,20*,4%,55
Cc1cc(C)nc(SCC(=O)OCC(=O)Nc2nc3ccccc3s2)n1,-11%,22*,?,14*
C=CCNC(=O)COc1ccc(Br)cc1Cl,7%,33*,?,56
Cc1sc2ncn(CC(=O)Nc3ccc(C(C)C)cc3)c(=O)c2c1S(=O)(=O)N1CCN(c2ncccn2)CC1,-2%[46.1 µM],.,7%[46.1 µM],.
Cc1ccc(C2(CCNCc3ccc(N(C)C)cc3)CCOC(C(C)C)C2)cc1 (stereo unspecified),?,-3,?,-19
CCN1CCN(c2oc(/C=C/c3ccccc3)nc2C#N)CC1,.,42*,.,38
Cc1cccc(C(=O)N2CCc3cc(CNC(=O)CCc4ccccc4)ccc32)c1,.,.,-23%[46.1 µM],.
CCOc1ccccc1CNCc1c(C(=O)O)c(C)n(Cc2ccc(Cl)cc2)c1C,-1%[46.1 µM],.,?,.
SMILES,Marburg entry inh,CHX counter,LASV entry inh,Shiga toxin inh
Cc1ccc2c(c1)cc1c(=O)n(CC(=O)N3CCCC3)nc(C)n12,.,5,.,22
O=C(CSc1nncc2ccccc12)N1CCOCC1,-13%,17*,22%,37
COc1ccccc1C(=O)N1CCC(c2c[nH]c3ccccc23)(c2c[nH]c3ccccc23)CC1,?,.,-19%[46.1 µM],.
Cc1ccc(Cc2c(C)nc3c(-c4ccccc4)c(C)[nH]n3c2=O)cc1,?,.,8%[46.1 µM],.
COc1ccc(C2=CC(=O)C=CC2=O)cc1,.,9.3*,.,-2
O=C(c1ccco1)N1CCN(Cc2csc(-c3ccccc3Cl)n2)CC1,-12%,50*,1%,83*
O=C(c1cc(-c2ccncc2)nc2ccccc12)N1CCN(Cc2ccccc2)CC1,7.9µM*,.,?,.
O=C(CSc1ncnc2ccccc12)c1ccco1,11%,25*,3%,57
CC1(O)c2ccccc2C(=O)N1CCc1ccccc1F (stereo unspecified),9%,43*,?,66*
Cn1ccnc1Sc1nc2ccccc2nc1NS(=O)(=O)c1ccccc1,2%,56*,-9%,103*
COc1ccccc1N1CCN(C(CNC(=O)c2ccc3c(c2)OCO3)c2cccnc2)CC1 (stereo unspecified),-29%,15*,21%,26
COc1cc(C(=O)NCCc2c[nH]c3ccccc23)ccc1OCc1c(C)noc1C,-26%[46.1 µM],-1,7.9µM*,-13
COc1ccc(NC(=O)CC(C)n2nc(C)cc2C)cc1Cl (stereo unspecified),.,.,0%[46.1 µM],.
Cc1ccc(C2=NN(CCC#N)C(=O)CO2)cc1,-16%[46.1 µM],-6,18%[46.1 µM],-5
COc1ccc(C(=O)Nc2nc(-c3cccs3)cs2)cc1,?,45*,?,84*
COc1ccc(N2C(=O)c3ccccc3NC23CCC(C)CC3)cc1 (stereo unspecified),4%,32*,9%,54
CC12CC[C@H]3[C@@H](CCC4(O)C[C@H](O)CCC34/C=N/NC(=O)c3ccccc3Cl)C1(O)CCC2C1=CC(=O)OC1 (stereo partly specified),.,1,.,2
Cn1c(SCC(=O)c2ccccc2)nnc1-c1cccnc1,-2%,54*,18%,67*
CC1(C)Cc2c(sc3[nH]c(=O)n(CC(=O)NCC4CCCO4)c(=O)c23)CO1 (stereo unspecified),.,6,.,-6
CN=CC1=C(O)CC(C)(C)CC1=O,5%,2,2%,-21
CC1(C(=O)OCC(=O)Nc2ccc3ccccc3c2)CC1(Cl)Cl (stereo unspecified),18%,37*,?,64*
CCCCNC(=O)NNC(=O)c1ccoc1C,-4%,53*,8%,62*
Cc1cc(-n2cnnn2)ccc1C(C)C,20%[46.1 µM],23*,-17%[46.1 µM],33
CCCCCn1cnc2c(sc3nc4c(cc32)CSC(C)(C)C4)c1=O,?,61*,21%,150*
CCN(CC)CCCOC(=O)C1(c2ccccc2)CCCC1,?,-2,-10%,12
SMILES,Marburg entry inh,CHX counter,LASV entry inh,Shiga toxin inh
COc1ccc(/C=N/NC(=O)c2ccoc2C)cc1OC,6%,43*,?,115*
Cn1nnnc1SCc1nnc(-c2ccc(F)cc2)o1,?,22*,14%,39*
CCCc1nn2c(C)c(-c3ccccc3)nc2s1,-24%[46.1 µM],.,?,.
C#CCCCON=C1C[C@@H](O)[C@H](O)[C@H]2[C@@H]3C(=O)N(Cc4ccc5c(c4)OCO5)C(=O)[C@@H]3CC[C@@H]12,-7%[14.2 µM],.,.,.
COC(=O)c1[nH]c2ccccc2c1NC(=O)c1ccccc1[N+](=O)[O-],?,-1,-1%,-4
O=C(Nc1ccc(F)cc1F)c1ccc(-n2cnnc2)cc1,.,.,8%[46.1 µM],.
CC(C)(C)c1ccc(OCc2nc(-c3ccccn3)no2)c(Br)c1,?,84*,?,96*
Cc1ccccc1NCC(=O)N/N=C\c1ccc2c(c1)OCO2,-16%[46.1 µM],16,-2%[46.1 µM],16
